PubChem BioAssay
Inconclusive results are not listed. Calls of active or inactive are those of the source.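 Rule for the calls, unless noted: active = efflux inhibition above 0.42, the validation set average plus 4 SD; inconclusive = no clear call, values can overlap the other calls; inactive = the rest.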

How the values were obtained:
[1] = rapamycin-like changes in RPL19A-GFP expression – cell-based, S. cerevisiae, multiplex flow cytometry, primary screen (AID 1862; in the data active = percent of DMSO control GFP below about 86%;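 note: lower values mimic rapamycin by blocking the RPL19A rise seen in DMSO cells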); conditions: S. cerevisiae RPL19A-GFP strain, flow cytometry fluorescence, 3 h; at 10 µM; stronger effect = lower value
[2] = TOR pathway GLN3 branch reporter MEP2-GFP changes – S. cerevisiae, multiplex flow cytometry, primary screen (AID 1867;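 active = GFP response, as percent of the DMSO control, above the screen-wide mean plus 3 SD, about 139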;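 note: median GFP channel fluorescence of barcode-gated MEP2-GFP cells measured by flow cytometry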); conditions: S. cerevisiae MEP2-GFP strain, 3 h, at 10 µM, stronger effect = higher value, 100% means same as DMSO wells
[3] = TOR pathway RTG branch CIT2 reporter changes – S. cerevisiae, GFP fusion, multiplex flow cytometry, primary screen (AID 1870;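 active = percent response above a set limit, the screen-wide mean plus 3 SD, cut at about 130% in these data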;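 note: barcoded CIT2-GFP strain pooled with four other GFP strains with rapamycin as positive control; median GFP fluorescence per well over plate mean of DMSO wells so 100% = DMSO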); conditions: S. cerevisiae CIT2-GFP expression, 3 h, at 10 µM, stronger effect = higher value
[4] = TOR pathway LAP4-GFP level changes – S. cerevisiae, multiplex flow cytometry, primary screen (AID 1873;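 active = GFP signal, as percent of the solvent control, above the screen mean plus 3 SD, about 149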); conditions: S. cerevisiae LAP4-GFP expression, 3 h, at 10 µM, stronger effect = higher value
[5] = yeast AGP1-GFP level changes, GLN3 branch – cell-based, multiplex flow cytometry, S. cerevisiae, primary screen (AID 1887;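 active = GFP signal above the screen-wide mean plus 3 SD, that is over about 124.5% of the solvent control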;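 note: AGP1-GFP fusion strain of S. cerevisiae within a five-strain barcoded multiplex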); conditions: 3 h, at 10 µM, stronger effect = higher value
[6] = reduced mouse 2C T cell binding to pMHC/ICAM-1 vesicles – MLPCN validation set, flow cytometry, LFA-1/ICAM-1 modulator project, pilot screen (AID 2523;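 active = response below a set limit, under 55% cells CD8-positive and vesicle-bound, and CD8 cells' 90th-percentile brightness under 279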;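 for vesicle binding response: mean PE anti-B7-1 fluorescence of CD8+ cells relative to row control; 100% = QL9-loaded vesicles with DMSO vehicle in the same plate row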); conditions: 2C mouse CD8+ T cells, at 7 µM, stronger effect = lower value; double positive events: measured here: CD8+/vesicle+ event percentage
[7] = target: Integrin beta-1 (Homo sapiens) + Integrin alpha-4 (Homo sapiens) (UniProt P13612+P05556); assay: alpha4beta1 integrin LIBS antibody binding reduction – U937 cells, HUTS-21 mAb, flow cytometry, validation set, VLA-4 allosteric modulator project, pilot screen (AID 2674;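 active = inhibition above 50%, about 3 SD of the validation set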;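 note: antibody binding induced by the VLA-4 ligand LDV present at three times its Kd; 0% = LDV ligand with antibody and no compound and 100% = antibody without LDV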); conditions: HUTS-21 LIBS mAb binding, at 6.7 µM, stronger effect = higher value, binding induced by LDV ligand
[8] = calorie-restriction mimetic ROS inhibitors, yeast – validation compound set, pilot screen (AID 2706;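 active = superoxide response below 65% of plate, a cut near 3 SD across the whole screen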;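 note: yeast exposed to compound for one week at 30 degrees C before staining; 100% = mean of all compound wells on the same plate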); conditions: S. cerevisiae aging, superoxide DHE fluorescence; at 10 µM; stronger effect = lower value
[9] = target: Beta-adrenergic receptor kinase 1 (Homo sapiens) (UniProt P25098); assay: GRK2 binders displacing RNA aptamer, biochemical, validation, human GRK2, bead flow cytometry (AID 488806;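 active = aptamer binding inhibition above 30%, about 3 SD of noise from non-fluorescent compounds; inactive = inhibition at or below 30%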); conditions: bead-bound GRK2, FAM-aptamer displacement, at 10 µM, stronger effect = higher value
[10] = target: Beta-2 adrenergic receptor (Homo sapiens) (UniProt P07550); assay: agonist-induced loss of surface beta2AR – cell-based, FAP fluorogen, flow cytometry, validation set, pilot screen (AID 504459;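 active = percent response above 42, roughly 3 SD of non-fluorescent test compounds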;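 note: agonist-driven loss of surface beta2AR via internalization measured by FAP dye flow cytometry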); conditions: Am2.2-beta2AR cells, at 10 µM, stronger effect = higher value
[11] = target: AP-2 complex subunit beta (Homo sapiens) (UniProt P63010); assay: beta-arrestin/AP2 interaction blockers – biochemical, validation set, GST-AP2 beads, flow cytometry, pilot screen (AID 504541;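 active = inhibition above 54%, about 3 SD of non-fluorescent compounds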;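 note: AP2 carries R879A mutation and is captured from E. coli lysate; bead-bound FITC arrestin peptide fluorescence measuring arrestin peptide binding to AP2; 0% = DMSO wells and 100% = excess unlabeled arrestin peptide control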); conditions: FITC arrestin peptide, at 10 µM, stronger effect = higher value, AP2 beta2 appendage fragment, R879A mutant
[12] = cytosolic pH regulators acting via V-ATPase – S. cerevisiae, pHLuorin, HTS validation (AID 504600; in the data active = response above about 15%;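 note: plate controls were DMSO for no effect and reference compound for full effect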); conditions: V-ATPase proton transport, at 10 µM, stronger effect = higher value
[13] = system: anti-desmoglein-3 scFv antibody binding to human DSG3; assay: blockers of pathogenic pemphigus antibody–desmoglein-3 binding – biochemical, validation compound set, bead-based, flow cytometry, pilot screen (AID 588368;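 active = binding below the plate cutoff, the plate median minus 3 SD, with a reading above zero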;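 note: signal is the median channel fluorescence of bead-bound GFP antibody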); conditions: Protein G beads, DSG3-Fc, scFv-GFP binding, at 10 µM, stronger effect = lower value
[14] = Nile Red efflux blockade in pump-expressing yeast – validation compound set, multiplex, phenotypic, pilot screen (AID 588506);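 note: Nile Red retained in cells so higher fluorescence means more efflux inhibition; 0 = negative control wells and 1 = enniatin B 25 µM full block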; conditions: S. cerevisiae pump-expressing triplex, Nile Red efflux flow cytometry; at 10 µM; stronger effect = higher value; the pumps come from Candida albicans
[15] = target: ATP-binding cassette sub-family B member 6 (Homo sapiens) (UniProt Q9NP58); assay: blockers of ABCB6-driven porphyrin uptake – K562-ABCB6 cells, flow cytometry, validation set, pilot screen (AID 588550;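 active = inhibition above the screen-wide mean plus 3 SD, about 51%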;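 note: 0% = DMSO wells and 100% = benzethonium chloride 70 µM positive control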); conditions: K562-ABCB6 porphyrin accumulation, 1 h, at 10 µM, stronger effect = higher value
[16] = AML differentiation inducers, ER-HoxA9 marrow cells – cell-based, GFP/MAC1 double positive, flow cytometry, validation set, primary screen (AID 588685;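 active = differentiation response of at least 50%, scaled between solvent and reference control, from cells with both markers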;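 note: compound exposure lasts four days before antibody staining and flow analysis; 0% = DMSO wells and 100% = 5 µM fulvestrant positive control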); conditions: stronger effect = higher value, normalized: vehicle 0, fulvestrant 100
[17] = hit retest on RPL19A-GFP reporter strain – cell-based, S. cerevisiae, flow cytometry, cherry picks, mother/daughter gates, confirmation (AID 2270;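 active = GFP response below 50% of the DMSO control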); conditions: 3 h, at 10 µM, stronger effect = lower value, 100 = same GFP as DMSO wells
[18] = yeast TOR pathway reporter LAP4-GFP change – cell-based, cherry picks, flow cytometry, mother/daughter gates, confirmation (AID 2271;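 active = GFP response above 150% of the DMSO control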;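 note: ratio of sample to DMSO plate mean so 100% equals DMSO level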); conditions: S. cerevisiae LAP4-GFP strain, 3 h, at 10 µM, stronger effect = higher value, 100 means same as DMSO control
[19] = TOR pathway reporter MEP2-GFP, retest of hits – S. cerevisiae, flow cytometry GFP, cherry picks, confirmation (AID 2272;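 active = GFP response above 150% of the DMSO control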;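 note: ratio of well signal to plate DMSO mean so 100% equals DMSO level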); conditions: S. cerevisiae MEP2-GFP strain, 3 h, at 10 µM, stronger effect = higher value
[20] = TOR pathway CIT2 reporter hit retest – S. cerevisiae, GFP fusion, cherry picks, mother/daughter gates, confirmation (AID 2274;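 active = GFP response above 150% of the DMSO level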); conditions: S. cerevisiae CIT2-GFP strain, flow cytometry, 3 h, at 10 µM, stronger effect = higher value
[21] = measured here: daughter cell gate
[22] = measured here: mother cell gate

Sequence of Integrin beta-1 (Homo sapiens) + Integrin alpha-4 (Homo sapiens) (P05556 whole entry, looked up): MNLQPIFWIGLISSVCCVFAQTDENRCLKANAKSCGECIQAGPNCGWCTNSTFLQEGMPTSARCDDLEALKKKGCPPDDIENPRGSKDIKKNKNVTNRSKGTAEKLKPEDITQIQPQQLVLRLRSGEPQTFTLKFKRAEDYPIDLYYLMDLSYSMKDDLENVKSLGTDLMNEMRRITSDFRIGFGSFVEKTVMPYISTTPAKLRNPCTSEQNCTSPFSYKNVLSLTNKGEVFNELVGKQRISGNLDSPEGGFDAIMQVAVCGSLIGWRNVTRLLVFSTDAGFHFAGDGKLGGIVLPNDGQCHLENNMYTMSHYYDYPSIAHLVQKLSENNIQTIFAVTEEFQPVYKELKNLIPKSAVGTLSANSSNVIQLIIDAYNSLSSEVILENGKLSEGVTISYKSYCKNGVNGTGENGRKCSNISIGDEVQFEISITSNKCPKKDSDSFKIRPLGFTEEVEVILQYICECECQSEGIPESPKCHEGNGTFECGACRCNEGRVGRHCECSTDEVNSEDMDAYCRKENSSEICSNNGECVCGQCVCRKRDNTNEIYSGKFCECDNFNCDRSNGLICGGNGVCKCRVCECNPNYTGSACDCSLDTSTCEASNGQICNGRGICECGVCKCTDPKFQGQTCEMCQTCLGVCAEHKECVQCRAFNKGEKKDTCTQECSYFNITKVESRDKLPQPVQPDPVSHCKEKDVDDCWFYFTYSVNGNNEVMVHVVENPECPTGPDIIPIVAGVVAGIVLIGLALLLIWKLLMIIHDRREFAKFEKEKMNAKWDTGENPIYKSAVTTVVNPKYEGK
Sequence of Integrin beta-1 (Homo sapiens) + Integrin alpha-4 (Homo sapiens) (P13612 whole entry, looked up): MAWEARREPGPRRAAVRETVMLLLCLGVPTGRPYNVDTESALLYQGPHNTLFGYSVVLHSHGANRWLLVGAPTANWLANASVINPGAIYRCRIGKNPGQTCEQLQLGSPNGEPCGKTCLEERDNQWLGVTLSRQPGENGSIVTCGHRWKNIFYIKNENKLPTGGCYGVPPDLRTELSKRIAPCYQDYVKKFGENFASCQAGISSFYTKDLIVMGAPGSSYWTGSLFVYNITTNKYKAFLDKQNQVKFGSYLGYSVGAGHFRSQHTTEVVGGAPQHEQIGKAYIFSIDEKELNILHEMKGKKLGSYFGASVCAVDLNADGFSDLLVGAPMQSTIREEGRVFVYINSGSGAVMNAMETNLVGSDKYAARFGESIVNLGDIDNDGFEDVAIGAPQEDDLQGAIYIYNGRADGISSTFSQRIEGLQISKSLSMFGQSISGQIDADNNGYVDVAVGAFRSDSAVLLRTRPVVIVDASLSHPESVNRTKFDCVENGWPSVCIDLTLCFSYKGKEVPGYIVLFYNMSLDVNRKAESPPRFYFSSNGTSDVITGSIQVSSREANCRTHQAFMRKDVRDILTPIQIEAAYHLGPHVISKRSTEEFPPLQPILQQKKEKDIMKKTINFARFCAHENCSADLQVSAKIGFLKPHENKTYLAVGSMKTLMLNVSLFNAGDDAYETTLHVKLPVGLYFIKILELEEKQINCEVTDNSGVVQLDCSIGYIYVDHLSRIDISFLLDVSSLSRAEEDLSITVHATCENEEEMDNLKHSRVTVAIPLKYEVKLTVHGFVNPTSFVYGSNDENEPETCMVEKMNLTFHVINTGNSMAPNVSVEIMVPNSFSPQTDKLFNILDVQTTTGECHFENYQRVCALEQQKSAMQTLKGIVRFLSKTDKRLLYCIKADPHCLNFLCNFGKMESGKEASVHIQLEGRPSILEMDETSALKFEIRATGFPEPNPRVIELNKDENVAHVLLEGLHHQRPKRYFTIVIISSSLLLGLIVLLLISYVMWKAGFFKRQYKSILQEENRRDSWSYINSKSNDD
Sequence of ATP-binding cassette sub-family B member 6 (Homo sapiens) (Q9NP58 whole entry, looked up): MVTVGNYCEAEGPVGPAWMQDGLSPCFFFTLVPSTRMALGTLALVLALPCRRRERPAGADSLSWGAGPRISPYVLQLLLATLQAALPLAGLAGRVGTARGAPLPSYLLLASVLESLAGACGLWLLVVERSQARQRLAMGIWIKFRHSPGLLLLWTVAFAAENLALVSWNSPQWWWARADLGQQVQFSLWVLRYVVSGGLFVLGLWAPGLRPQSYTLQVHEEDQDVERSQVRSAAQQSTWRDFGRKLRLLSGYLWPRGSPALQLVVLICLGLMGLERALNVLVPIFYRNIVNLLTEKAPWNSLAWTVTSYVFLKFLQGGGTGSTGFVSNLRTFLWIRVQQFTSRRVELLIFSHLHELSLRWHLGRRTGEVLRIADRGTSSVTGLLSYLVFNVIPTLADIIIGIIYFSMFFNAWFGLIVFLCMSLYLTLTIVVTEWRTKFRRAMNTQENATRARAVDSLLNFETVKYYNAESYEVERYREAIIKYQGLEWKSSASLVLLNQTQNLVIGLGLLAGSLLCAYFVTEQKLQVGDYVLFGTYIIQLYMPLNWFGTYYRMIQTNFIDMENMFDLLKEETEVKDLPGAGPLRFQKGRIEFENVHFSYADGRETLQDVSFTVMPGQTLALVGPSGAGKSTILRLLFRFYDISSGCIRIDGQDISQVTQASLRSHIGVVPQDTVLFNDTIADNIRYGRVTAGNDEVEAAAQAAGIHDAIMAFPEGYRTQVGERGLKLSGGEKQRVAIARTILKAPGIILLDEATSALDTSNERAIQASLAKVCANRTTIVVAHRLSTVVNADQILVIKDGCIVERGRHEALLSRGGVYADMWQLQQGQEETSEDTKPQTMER
Sequence of Beta-2 adrenergic receptor (Homo sapiens) (P07550 whole entry, looked up): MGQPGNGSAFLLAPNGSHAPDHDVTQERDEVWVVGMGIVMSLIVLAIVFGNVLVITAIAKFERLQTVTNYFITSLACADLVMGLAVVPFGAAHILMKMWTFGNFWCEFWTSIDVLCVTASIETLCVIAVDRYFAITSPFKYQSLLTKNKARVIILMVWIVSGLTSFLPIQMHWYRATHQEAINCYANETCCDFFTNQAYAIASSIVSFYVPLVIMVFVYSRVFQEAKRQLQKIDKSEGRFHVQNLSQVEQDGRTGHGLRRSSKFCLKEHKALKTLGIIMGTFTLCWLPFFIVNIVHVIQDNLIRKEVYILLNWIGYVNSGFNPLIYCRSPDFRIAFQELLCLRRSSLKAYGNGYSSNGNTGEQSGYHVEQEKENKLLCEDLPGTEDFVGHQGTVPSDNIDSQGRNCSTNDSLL
Sequence of Beta-adrenergic receptor kinase 1 (Homo sapiens) (P25098 whole entry, looked up): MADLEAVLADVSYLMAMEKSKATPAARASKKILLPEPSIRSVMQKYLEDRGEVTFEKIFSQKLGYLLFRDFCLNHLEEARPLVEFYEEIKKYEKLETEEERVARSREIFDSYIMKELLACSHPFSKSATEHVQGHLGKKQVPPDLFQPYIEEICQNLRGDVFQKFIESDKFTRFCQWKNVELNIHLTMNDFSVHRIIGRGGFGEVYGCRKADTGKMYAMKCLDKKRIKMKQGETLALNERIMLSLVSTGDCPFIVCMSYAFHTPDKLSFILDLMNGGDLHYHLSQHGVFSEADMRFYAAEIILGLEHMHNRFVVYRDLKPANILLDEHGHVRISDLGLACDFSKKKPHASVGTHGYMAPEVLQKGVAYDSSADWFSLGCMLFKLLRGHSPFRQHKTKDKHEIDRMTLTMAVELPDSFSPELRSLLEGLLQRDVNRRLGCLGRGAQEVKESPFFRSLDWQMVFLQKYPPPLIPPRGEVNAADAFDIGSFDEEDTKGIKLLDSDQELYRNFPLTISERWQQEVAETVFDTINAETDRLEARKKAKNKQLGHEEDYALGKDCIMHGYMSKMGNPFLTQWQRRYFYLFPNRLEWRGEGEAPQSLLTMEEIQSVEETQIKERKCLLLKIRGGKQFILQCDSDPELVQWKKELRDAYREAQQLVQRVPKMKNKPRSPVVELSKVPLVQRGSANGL
Sequence of AP-2 complex subunit beta (Homo sapiens) (P63010 whole entry, looked up, the tested form may be a part, one chain of several): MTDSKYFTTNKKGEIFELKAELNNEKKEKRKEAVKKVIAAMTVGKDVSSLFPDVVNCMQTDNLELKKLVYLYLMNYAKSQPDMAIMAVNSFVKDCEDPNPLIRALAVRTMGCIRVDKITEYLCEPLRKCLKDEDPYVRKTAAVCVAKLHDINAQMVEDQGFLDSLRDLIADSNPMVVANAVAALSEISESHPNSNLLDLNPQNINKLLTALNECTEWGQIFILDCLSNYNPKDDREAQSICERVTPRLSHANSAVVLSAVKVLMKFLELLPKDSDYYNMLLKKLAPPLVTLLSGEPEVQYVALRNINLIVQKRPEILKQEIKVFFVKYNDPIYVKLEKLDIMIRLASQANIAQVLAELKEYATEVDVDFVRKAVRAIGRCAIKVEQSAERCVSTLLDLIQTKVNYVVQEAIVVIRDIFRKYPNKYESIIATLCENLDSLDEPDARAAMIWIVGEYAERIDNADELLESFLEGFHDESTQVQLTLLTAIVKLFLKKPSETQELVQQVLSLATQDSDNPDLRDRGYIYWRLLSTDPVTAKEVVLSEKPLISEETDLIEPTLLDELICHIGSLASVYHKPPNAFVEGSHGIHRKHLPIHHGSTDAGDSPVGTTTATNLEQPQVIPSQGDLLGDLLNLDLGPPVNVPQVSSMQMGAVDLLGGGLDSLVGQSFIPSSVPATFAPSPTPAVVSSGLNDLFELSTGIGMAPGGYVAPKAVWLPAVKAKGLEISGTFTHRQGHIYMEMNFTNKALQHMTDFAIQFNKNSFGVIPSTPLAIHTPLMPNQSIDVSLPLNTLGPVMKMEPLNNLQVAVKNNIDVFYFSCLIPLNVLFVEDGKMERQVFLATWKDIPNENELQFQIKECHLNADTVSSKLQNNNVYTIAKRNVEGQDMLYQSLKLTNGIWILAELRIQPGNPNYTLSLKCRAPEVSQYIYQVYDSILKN

COc1ccc2c(C=O)cn(C)c2c1
66.8%: double positive events [6]
inactive: percent of DMSO control GFP [1] 89.8% | GFP response vs DMSO [2] 137% | percent response of DMSO control [3] 103% | GFP response vs DMSO [4] 82% | GFP response, % of DMSO [5] 85% | vesicle binding response [6] 151% | inhibition [7] 6.46% | superoxide response (% of plate) [8] 87.5% | aptamer binding inhibition [9] 7% | response [10] -0.49% | inhibition [11] 9.51% | response [12] -4.19% | binding (% of control) [13] 105% | efflux inhibition (fraction of control) [14] 0.27 | inhibition [15] 11% | differentiation response [16] 4.91%

CC(C)=CCC(C)(C)/C=N/NC(N)=O
59.7%: double positive events [6]
inactive: percent of DMSO control GFP [1] 101% | GFP response vs DMSO [2] 102% | percent response of DMSO control [3] 98.3% | GFP response vs DMSO [4] 109% | GFP response, % of DMSO [5] 111% | vesicle binding response [6] 464% | inhibition [7] 14.2% | superoxide response (% of plate) [8] 97.9% | aptamer binding inhibition [9] 4% | response [10] -21.9% | inhibition [11] -2.34% | response [12] 1.02% | binding (% of control) [13] 100% | efflux inhibition (fraction of control) [14] 0 | inhibition [15] 4% | differentiation response [16] 5.85%

COc1cc(C(=O)NCCc2c[nH]c3ccccc23)ccc1OCc1c(C)noc1C
inactive: percent of DMSO control GFP [1] 96.7% | GFP response vs DMSO [2] 106% | percent response of DMSO control [3] 98.6% | GFP response vs DMSO [4] 120% | GFP response, % of DMSO [5] 93.5% | vesicle binding response [6] 295% | inhibition [7] -15.4% | superoxide response (% of plate) [8] 110% | aptamer binding inhibition [9] 0% | response [10] 6.37% | inhibition [11] -0.24% | response [12] 1.87% | binding (% of control) [13] 107% | efflux inhibition (fraction of control) [14] -0.03 | inhibition [15] 3% | differentiation response [16] 10.4%
56%: double positive events [6]

CCc1oc2ccccc2c1C(=O)c1cc(Br)c(O)c(Br)c1
active: response [12] 15.2%
inactive: percent of DMSO control GFP [1] 92.2% | GFP response vs DMSO [2] 117% | percent response of DMSO control [3] 106% | GFP response vs DMSO [4] 78.1% | GFP response, % of DMSO [5] 91% | vesicle binding response [6] 165% | inhibition [7] 7.43% | superoxide response (% of plate) [8] 118% | aptamer binding inhibition [9] 4% | response [10] 2.6% | inhibition [11] -0.81% | binding (% of control) [13] 102% | efflux inhibition (fraction of control) [14] 0.01 | inhibition [15] 12% | differentiation response [16] 9.83%
65.3%: double positive events [6]

CCN(CC)c1ccc2cc(-c3nc(-c4ccc(OC)cc4)cs3)c(=O)oc2c1
149%: GFP response, % of DMSO [20, 22]
135%: GFP response relative to DMSO ([18]; measured here: mother cell gate response)
152%: GFP response, % of DMSO [20, 21]
103%: GFP response vs DMSO [17, 21]
106%: GFP response vs DMSO [17, 22]
inactive: GFP response vs DMSO [17] 105% | GFP response relative to DMSO [18] 138%
132%: GFP response relative to DMSO ([18]; measured here: daughter cell gate response)
active: GFP response vs DMSO [19] 180% | GFP response, % of DMSO [20] 160%

CCSC(SCC)[C@H](O)[C@@H](O)[C@H](O)[C@H](O)CO
58%: double positive events [6]
inactive: percent of DMSO control GFP [1] 95.5% | GFP response vs DMSO [2] 113% | percent response of DMSO control [3] 107% | GFP response vs DMSO [4] 74.8% | GFP response, % of DMSO [5] 93.8% | vesicle binding response [6] 218% | inhibition [7] 6.46% | superoxide response (% of plate) [8] 114% | aptamer binding inhibition [9] 7% | response [10] -7.81% | inhibition [11] 4.05% | response [12] -1.88% | binding (% of control) [13] 104% | efflux inhibition (fraction of control) [14] 0.3 | inhibition [15] 6% | differentiation response [16] -2.46%

CC(C)c1cc(=O)oc2c3c4c(cc12)CCCN4CCC3
59.3%: double positive events [6]
active: response [10] 46% | response [12] 21.6%
inactive: percent of DMSO control GFP [1] 104% | GFP response vs DMSO [2] 99.6% | percent response of DMSO control [3] 99.6% | GFP response vs DMSO [4] 78.6% | GFP response, % of DMSO [5] 90.6% | vesicle binding response [6] 145% | superoxide response (% of plate) [8] 97.7% | aptamer binding inhibition [9] 9% | inhibition [11] -43.1% | binding (% of control) [13] 98.7% | efflux inhibition (fraction of control) [14] 0.3 | inhibition [15] 2% | differentiation response [16] -21.6%

CS(=O)(=O)c1cccc(C(=O)Oc2ccccc2)c1
inactive: percent of DMSO control GFP [1] 104% | GFP response vs DMSO [2] 97.2% | percent response of DMSO control [3] 106% | GFP response vs DMSO [4] 82.8% | GFP response, % of DMSO [5] 101% | vesicle binding response [6] 76.6% | inhibition [7] 9.92% | superoxide response (% of plate) [8] 99% | aptamer binding inhibition [9] 3% | response [10] -8.78% | inhibition [11] -4.57% | response [12] -0.27% | binding (% of control) [13] 100% | efflux inhibition (fraction of control) [14] -0.1 | inhibition [15] 3% | differentiation response [16] 10%
60.5%: double positive events [6]

Cc1ccc(CSCC(=O)N2CCCC2)cc1
63.7%: double positive events [6]
inactive: percent of DMSO control GFP [1] 102% | GFP response vs DMSO [2] 98.7% | percent response of DMSO control [3] 101% | GFP response vs DMSO [4] 106% | GFP response, % of DMSO [5] 106% | vesicle binding response [6] 132% | inhibition [7] 20.4% | superoxide response (% of plate) [8] 95% | aptamer binding inhibition [9] -2% | response [10] 7.33% | inhibition [11] -2.44% | response [12] -8.52% | binding (% of control) [13] 97.9% | efflux inhibition (fraction of control) [14] -0.05 | inhibition [15] 0% | differentiation response [16] -8.96%

C/C(=N\NC(=O)C1(C)CC1(Br)Br)c1ccc([N+](=O)[O-])cc1 (configuration not stated)
inactive: percent of DMSO control GFP [1] 105% | GFP response vs DMSO [2] 99.3% | percent response of DMSO control [3] 105% | GFP response vs DMSO [4] 85.5% | GFP response, % of DMSO [5] 104% | vesicle binding response [6] 390% | inhibition [7] -0.45% | superoxide response (% of plate) [8] 83.6% | aptamer binding inhibition [9] 6% | response [10] -9.52% | inhibition [11] -5.83% | binding (% of control) [13] 98.5% | efflux inhibition (fraction of control) [14] -0.17 | inhibition [15] 1% | differentiation response [16] 13.9%
active: response [12] 26.1%
65.3%: double positive events [6]
